Assay results reported in the supplement of paper PMC6555819.

Columns and labels:
Assay in all cases: PBM binding z-score (relative to random genomic background probes); higher = stronger binding; sequences stand for … in GC…GCGATTGACAGCGTAGAATGAAGG
[1] = test system: RARb homodimer (NR concentration 270 nM)
Outline: (§1)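 Binding z-scores were set against random background probes. The data came from custom Agilent 4×180K protein-binding microarrays carrying double-stranded probes with 34-nt variable regions, incubated 1 h with ligand-free nuclear receptor dimers. Partner-specific antibodies detected binding, and scanned fluorescence was regression-normalized.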

[2] = test system: RARg:RXRa (NR concentration 270 nM, RXRa partner concentration 90 nM)
Outline: as §1

[3] = test system: RARg homodimer (NR concentration 270 nM)
Outline: as §1

[4] = test system: RXRa DBDmut IVT, anti-RXR (DBD mutation: RXRa K156A/R161A, NR concentration 90 nM)
Outline: as §1

[5] = test system: RXRa homodimer (NR concentration 180 nM)
Outline: as §1

[6] = test system: THRa:RXRa (NR concentration 90 nM, RXRa partner concentration 90 nM)
Outline: as §1

[7] = test system: THRa homodimer (NR concentration 90 nM)
Outline: as §1

[8] = test system: VDR homodimer (NR concentration 270 nM)
Outline: as §1

Sequence | PBM binding z-score [1] | PBM binding z-score [2] | PBM binding z-score [3] | PBM binding z-score [4] | PBM binding z-score [5] | PBM binding z-score [6] | PBM binding z-score [7] | PBM binding z-score [8]
CTATGTAGGTTAAGGGGGTCGTTCAGTTTGAAAG | 2.42 | 2.9 | 2.06 | 1.7 | 2.93 | 2.7 | 1.62 | 4.04
CAGCCTAGGTGAGGGCCAGTATAGGAGGAACGTT | 0.105 | -0.107 | 0.177 | -0.941 | -0.128 | 0.00456 | -0.223 | -0.734
AGAATGAGGTTACCAGAGATCAGGGAAACGCTTG | 0.721 | 2.28 | 1.8 | 1.1 | 2.88 | 3.28 | 0.705 | 0.106
CCTACTGGGCCAAGGTCATAGATCAGTCAAAGCA | 3.17 | 3.62 | 2.88 | 0.741 | 3.51 | 3.38 | 2.25 | 1.92
ATATGTAGGTTAAGGGTCATGCAGGTTGGTTCGC | 3.89 | 5.07 | 3.84 | 1.76 | 6.52 | 3.5 | 1.93 | 3.81
CCGAGTAGGTTACGAGGGGGCATGCAGTGCGAAT | 2.07 | 3.17 | 2.67 | 1.12 | 2.12 | 3.73 | 0.433 | 2.6
GATACAGGGTCAGCTTGAGGCCAGAGTATGGAAA | 2.94 | 5.72 | 4.77 | 1.81 | 4.55 | 3.73 | 0.959 | 0.666
TTTCCAAGGTGAAAGGTCGTTGATGCACGCCTTG | 2.58 | 4.16 | 1.99 | 0.408 | 5.33 | 3.76 | 1.38 | 1.38
CCTTACGGGTCTCTCCAGGTTATAGCATCGGAGT | 0.324 | 0.139 | 0.231 | -0.347 | 0.0573 | 3.09 | 0.346 | 0.105
CCTTACGGGTCAAGGTTATCGCACGGGTGGTACG | 3.58 | 5.02 | 5.11 | 1.31 | 5.6 | 3.15 | 1.02 | 1.69
GCTAGTTGGTCAGTAAATGGTCACACACCGGTCG | 1.28 | 0.401 | 0.586 | 0.286 | 0.551 | -0.021 | -0.105 | 0.116
CCTTACGGGCCACGAGGTTATAGCACGACGAGCG | 1.17 | 1.33 | 1.07 | -0.516 | 1.28 | 1.25 | 0.458 | 0.543
CCTAGTTGGTCAAGGTCTCACACGCTATAGGTAC | 1.32 | 0.677 | 1.21 | 1.08 | 0.272 | 0.956 | 1.03 | 0.887
CCGAGTAGGTTACGAGGGGGCGTTCAGTGCGAAT | 1.42 | 2.52 | 1.89 | 1.17 | 1.42 | 3.16 | 0.485 | 2.88
TCTCGGAGGACACGAAAGGTCTGAGCTCGACATC | 1.21 | 0.667 | 1.47 | 0.831 | 0.137 | 1.53 | 0.392 | -0.266
CGTCCAAGGTCATAGGAGGTCACTGAAGACAGAT | 5.4 | 7.13 | 7.45 | 4.05 | 7.22 | 5.37 | 3.68 | 5.28
TCATATAGGTAATCAGGTGAAAGTCCGTAAGTTA | 0.773 | 0.361 | 0.3 | 1.52 | 0.885 | 1.82 | 1.51 | 0.521
CCGAGTAGGTTAGGAGGGGGCATTCAGTGCGAAT | 2.05 | 2.89 | 2.76 | 1.76 | 1.87 | 3.46 | 1.44 | 4.12
CGTCCAAGGTCAATGCTAGCTCAGTGAAAGCATT | 3.86 | 5.61 | 6.7 | 3.48 | 5.19 | 3.64 | 2.02 | 1.83

Sequence | PBM binding z-score [1] | PBM binding z-score [2] | PBM binding z-score [3] | PBM binding z-score [4] | PBM binding z-score [5] | PBM binding z-score [6] | PBM binding z-score [7] | PBM binding z-score [8]
CGAACTAGATCACCAGGACAGTGAAGAGGTTGGA | 0.0313 | -0.13 | 0.172 | 0.251 | 0.0064 | 0.901 | 0.52 | -0.172
ATATGTAGGTTAGGGTCATTGAGAAAGTAGGGAA | 3.51 | 4.09 | 3.1 | 2.32 | 5.3 | 4.13 | 3.44 | 3.55
ATATGTAGGTCAGCTGGGGTCATTCAGACTAGGC | 5.26 | 6.13 | 6.32 | 2.43 | 6.85 | 5.44 | 3.41 | 5.57
CCCCGGAGGACAGAAGGTCAGAGCTGTCCGCTTT | 3.7 | 3.27 | 3.26 | -0.968 | 1.78 | 2.21 | 0.211 | 0.277
TCGAGAAGGTTACGGGGGCATTCAGGGATGAAGA | 3.05 | 4.33 | 3.04 | 2.36 | 4.23 | 4.21 | 1.42 | 3.33
CGAACTAGGTCAAAGGATAGTGAAAGGCGACGTA | 2.35 | 3.47 | 4.16 | 1.28 | 2.85 | 2.22 | 0.17 | 0.124
CAAAGTAGGTCACGAAAGGTCAAAGTCGAATGAC | 6.1 | 8.06 | 8.76 | 2.36 | 8.62 | 4.95 | 1.49 | 3.31
AGTCAGAGTTCATCTAGGTAACGTAAGATATGCT | 3.28 | 4.7 | 4.79 | 4.9 | 4.73 | 3.14 | 0.225 | 7.13
CCGAGTAGGTTACGAGGGGGCCTTCAGTGCGAAT | 0.846 | 2.15 | 1.32 | 0.265 | 0.978 | 2.11 | 0.4 | 0.498
CTATGTAGGTTAAGGGGGTCATTCAATTTGAAAG | 3.69 | 4.93 | 3.88 | 2.02 | 5.5 | 3.97 | 1.83 | 5.01
ACTCGGGGGACAAAGGTCAGAGCTACGCCAGTGA | 4.56 | 7.2 | 6.12 | 2.06 | 6.34 | 3.82 | 1.07 | 1.81
CTATGTAGGGTAAGGGGGTCATTCAGTTTGAAAG | 4.04 | 5 | 3.92 | 2.91 | 5.44 | 3.99 | 2.95 | 6.62
CTTACTGGGCCAAAGGTCATTGATTCCAATGCTC | 4.58 | 5.97 | 4.91 | 1.99 | 6.68 | 3.36 | 0.898 | 2.79
CGAACTAGGTGACCAGGACAGTGAAGAGGTTGGA | 1.03 | 0.633 | 0.705 | -0.229 | 0.65 | 1.36 | 0.885 | -0.155
AATACAGGATCACTAGGCCAGAGTAGGTACGAAT | 0.388 | 0.343 | 0.495 | -0.317 | 0.367 | -0.0476 | -0.262 | 0.0243
CGAACTAGGTCACCTGGACAGTGAAGAGGTTGGA | 3.36 | 4.43 | 5.32 | 1.49 | 3.36 | 3.1 | 1.2 | 0.466
CGAACTAGGTCAAAGGAGAGTGAAAGGCGACGTA | 2.43 | 3.75 | 4.22 | 1.62 | 3 | 2.32 | 0.277 | 0.0165
CGTCCAAGGTCAAGGTGAGTGAAAGAGACTCGAA | 3.64 | 5.92 | 6.65 | 3.37 | 6.02 | 3.8 | 2.86 | 1.94
TCGAGTAGGTTACGGAGGCATTCAGGGATGAAGA | 0.171 | 0.578 | 0.4 | -0.134 | 0.833 | 1.1 | -0.655 | -0.549

Sequence | PBM binding z-score [1] | PBM binding z-score [2] | PBM binding z-score [3] | PBM binding z-score [4] | PBM binding z-score [5] | PBM binding z-score [6] | PBM binding z-score [7] | PBM binding z-score [8]
CGCACTAGGTCATTGACAGGACAGTGAATAGTAA | 2.68 | 4.77 | 4.46 | 2.35 | 2.57 | 2.91 | 1.16 | 1.54
AGAATGAGGTTAGCAAAGATCAGGGAAACGCTTG | 0.446 | 0.938 | 0.899 | 0.105 | 1.23 | 1.8 | 0.173 | -0.135
CTATGTAGGTTAAGGGGGTCATTTAGTTTGAAAG | 3.86 | 5.19 | 3.66 | 2.54 | 5.85 | 3.83 | 2.03 | 5.81
CTATGTAGGTTAAGAGGGTCATTCAGTTTGAAAG | 3.03 | 3.16 | 2.3 | 1.33 | 3.33 | 2.42 | 0.33 | 3.39
CGAGCTAGGTCACCAGGACAGTGAAGAGGTTGGA | 3.31 | 4.21 | 5.39 | 1.24 | 2.97 | 3.18 | 1.65 | 0.493
CTAACTAGGTCACCGGAAGGTCAAAGTCCGCATG | 5.66 | 8.24 | 7.39 | 2.16 | 6.18 | 4.48 | 2.98 | 2.9
ATATGTAGGTTAGGGTCCTTCAGAAAGTAGGGAA | 0.958 | 0.561 | 0.821 | 0.642 | 0.851 | 1.21 | 0.898 | 0.793
ATATCTAGGTTAGGGTCATTCAGAAAGTAGGGAA | 3.56 | 4.06 | 3.32 | 2.56 | 4.98 | 4.14 | 3.56 | 4.16
CGAACCAGGTCACCAGGACAGTGAAGAGGTTGGA | 3.59 | 5.06 | 5.35 | 2.04 | 4.73 | 3.94 | 2.77 | 1.62
ACATGTAGGTTAGGGTCATTCAGAAAGTAGGGAA | 3.51 | 4.16 | 3.32 | 3.02 | 5.14 | 4.05 | 3.66 | 3.75
ACTAGGAGGACAAAGGTCAGAGCTACGCCAGTGA | 4.5 | 6.01 | 5.64 | 0.898 | 5.85 | 3.37 | 0.874 | 0.936
ATCTCTAGGTTAAAGTTCAGTGAATCCCGAGGAT | 2.94 | 3.52 | 3.27 | 1.18 | 4.46 | 2.3 | 0.775 | 3.12
CCTAGTTGGTCAAGGTCACGCACGCTATAGGTAC | 4.81 | 5.21 | 5.57 | 1.94 | 5.65 | 4.06 | 4.48 | 3.96
CCGAGTAGGTTACGAGGGGGCATTCAGTGCGAAT | 2.12 | 3.18 | 2.54 | 1.15 | 2.18 | 3.83 | 0.272 | 3.79
CGAACTAGGTCACCCGGACAGTGAAGAGGTTGGA | 3.23 | 4.48 | 5.44 | 1.27 | 2.93 | 2.98 | 1.47 | 1.13
ATCGAATGGTCGAAGGTGAGTATACCCACCCGAA | 0.0928 | 0.392 | 0.497 | -0.884 | 0.585 | 0.0175 | -0.459 | -0.194
CGAACTAGTTCAAGGACAGTGAATCTCCGCACGC | 0.95 | 0.588 | 0.91 | 1.78 | 0.544 | 2.01 | 1.47 | 0.883
CGCACTAGGTCAAAGGACAGTGAAAGGCGACGTA | 3.01 | 4.03 | 4.5 | 1.95 | 2.87 | 2.68 | 0.793 | 0.314
CGTCAAAGTTCAAGGTAAAGTAACAGAAAGCAGC | 3.36 | 5.19 | 6.06 | 4.04 | 4.17 | 2.5 | 0.503 | 2.89
